The results in this text go back to PubChem BioAssay.

Test [1] can be described thus: resazurin metabolic signal in HepG2 cells – cell-based, resazurin fluorescence, 24 h, PK04 Diversity Set, profiling panel (AID 1172). Note: test concentration not given here. Particulars: HepG2 viability, higher = more signal.
A short description of test [2]: budding yeast growth changes without added modifier – OD600, strain BY4716, 24 h, basal condition, primary screen (AID 1173). Conditions: S. cerevisiae BY4716 growth, OD600, 24 h; higher = more signal, called active from +8 up or from −8 down.
Test [3] is described as follows: viability profiling in MM1S myeloma cells – cell-based, resazurin fluorescence, basal, 24 h, PK04 Diversity Set, profiling panel (AID 1174).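 Note: MM1S multiple myeloma cell line; test concentration not given here.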 Conditions: higher = more signal, called active from +8 up or from −8 down.
The target in test [4] is Dihydroorotate dehydrogenase (quinone), mitochondrial (Plasmodium falciparum (isolate 3D7)) (UniProt Q08210). In words: inhibition of P. falciparum DHODH – biochemical, C-terminal His tag, absorbance 600 nm, primary screen (AID 1175).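 Note: recombinant parasite enzyme with a five histidine tag at its C terminus; test concentration not given here.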 Conditions: PfDHODH enzyme, DCIP absorbance 600 nm; higher = more signal, called active from +8 up or from −8 down.
Test [5] is described as follows: inhibition of PAO1 biofilm formation – strain PAO1, LB-PBS medium, absorbance 600 nm, primary screen (AID 1176). Note: test concentration not given here. Particulars: P. aeruginosa PAO1 growth/biofilm, A600, 12 h; higher = more signal.
Test [6] in a line: growth modulation of vineyard yeast isolate – strain RM11-1a, OD600, basal, 24 h, primary screen (AID 1177).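 Note: cultures grown under basal conditions with no added stressor; test concentration not given here.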 Conditions: S. cerevisiae RM11-1a growth, OD600, 24 h; higher = more signal, called active from +8 up or from −8 down.
Test [7] can be described thus: growth of efflux-deficient E. coli DRC39 – strain DRC39, OD650, 24 h, E. coli filamentation inducers, primary screen (AID 1178).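 Note: growth measured as culture turbidity by optical density at 650 nm; test concentration not given here.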 Particulars: E. coli DRC39 acrAB, higher = more signal, called active from +8 up or from −8 down.
A short description of test [8]: growth of efflux-deficient E. coli DRC39 – strain DRC39, OD650, 48 h, E. coli filamentation inducers, primary screen (AID 1179).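 Note: screen aims at cell division blockers that make cells filament.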 Conditions: E. coli DRC39 delta-acrAB growth, higher = more signal, called active from +8 up or from −8 down.
The nature of test [9]: viability profiling in RPMI8226 myeloma cells – cell-based, resazurin fluorescence, basal, 24 h, PK04 Diversity Set, profiling panel (AID 1180).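 Note: RPMI8826 multiple myeloma cell line at 5000 cells per well; test concentration not given here.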 Particulars: higher = more signal. (In general: Resazurin is reduced to fluorescent resorufin, in cell work by metabolically active cells.)
In test [10] the target is E3 ubiquitin-protein ligase XIAP (Homo sapiens) (UniProt P98170). In words: small molecules binding XIAP protein – biophysical, small-molecule microarray, fluorescence 635 nm, primary screen (AID 1181).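 Note: score merges 667 nm emission and signal to noise over triplicate slides.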 Conditions: higher = more signal.

Structures are written as SMILES. The source made the active and inactive calls. Unless noted, the rule behind the calls is not given here.

Sequence of E3 ubiquitin-protein ligase XIAP (Homo sapiens) (P98170 whole entry, looked up): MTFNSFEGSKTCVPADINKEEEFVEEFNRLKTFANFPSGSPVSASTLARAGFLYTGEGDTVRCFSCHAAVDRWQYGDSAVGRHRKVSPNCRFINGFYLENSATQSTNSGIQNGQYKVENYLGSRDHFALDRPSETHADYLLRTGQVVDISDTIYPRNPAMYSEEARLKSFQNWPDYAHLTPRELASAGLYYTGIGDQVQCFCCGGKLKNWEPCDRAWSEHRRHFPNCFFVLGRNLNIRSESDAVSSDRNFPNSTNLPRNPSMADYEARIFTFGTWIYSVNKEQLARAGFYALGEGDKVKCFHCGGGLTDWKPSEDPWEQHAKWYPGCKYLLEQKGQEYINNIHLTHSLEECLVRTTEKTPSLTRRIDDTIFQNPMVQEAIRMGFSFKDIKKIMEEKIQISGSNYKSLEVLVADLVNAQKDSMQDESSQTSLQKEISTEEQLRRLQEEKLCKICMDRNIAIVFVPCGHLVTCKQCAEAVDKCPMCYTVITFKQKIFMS
Sequence of Dihydroorotate dehydrogenase (quinone), mitochondrial (Plasmodium falciparum (isolate 3D7)) (Q08210 whole entry, looked up): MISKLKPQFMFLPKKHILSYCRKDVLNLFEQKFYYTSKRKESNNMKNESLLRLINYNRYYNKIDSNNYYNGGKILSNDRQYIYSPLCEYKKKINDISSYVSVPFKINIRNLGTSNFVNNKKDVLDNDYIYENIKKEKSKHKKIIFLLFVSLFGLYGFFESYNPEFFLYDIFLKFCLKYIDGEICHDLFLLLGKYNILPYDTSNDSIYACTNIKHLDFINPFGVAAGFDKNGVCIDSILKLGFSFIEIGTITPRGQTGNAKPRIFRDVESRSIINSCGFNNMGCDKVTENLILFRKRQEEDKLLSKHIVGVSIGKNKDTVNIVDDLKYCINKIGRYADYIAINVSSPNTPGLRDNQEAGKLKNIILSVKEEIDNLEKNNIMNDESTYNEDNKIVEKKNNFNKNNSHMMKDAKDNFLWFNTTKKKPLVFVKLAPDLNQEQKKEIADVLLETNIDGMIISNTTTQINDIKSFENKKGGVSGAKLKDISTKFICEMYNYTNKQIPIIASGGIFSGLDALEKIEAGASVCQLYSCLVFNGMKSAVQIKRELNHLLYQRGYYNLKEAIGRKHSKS

As for `C=CC[C@]1(C(N)=O)N=C(c2ccc(OCCCO)cc2)O[C@H]1c1ccccc1N=[N+]=[N-]`, the z-score in [1] is 0.021; in [2], -0.925 (inactive); in test [3], -0.362 (inactive); in test [5] it was 0.274 (inactive); in test [6], 1.32 (inactive); in test [7], 2.12 (inactive). The z-score in [8] was 2 (inactive); in test [9] it was -0.733. Moreover, the composite z-score is 0.315 (inactive) in test [4] and 0.217 in test [10].

For the compound `CCCCN1CC=CC23O[C@@H]4C=CCCOC(=O)C4[C@H]2C(=O)N(CCO)[C@@H]3C1=O` (stereo not given in full), the z-score in [1] is 0.551; in test [2] it was -0.0816 (inactive); in [3], 0.309 (inactive); in [5], 0.345 (inactive); in test [6] it was 0.13 (inactive); in test [7], -0.323 (inactive). In addition, the values for the z-score in test [8] and in test [9] were -0.414 (inactive) and -0.0692, respectively. The composite z-score in test [4] is 0.0051 (inactive); in test [10], -0.104.

For `CC[C@@H](O[Si](C#C[Si](C(C)C)(C(C)C)C(C)C)(C(C)C)C(C)C)c1cn(Cc2cccc(Cl)c2)nn1`, the z-score was 0.318 in test [1]; 1.42 (inactive) in test [2]; 0.0769 (inactive) in test [3]; 0.313 (inactive) in [5]; 1.33 (inactive) in [6]; -0.0544 (inactive) in test [7]. Further, the z-score in test [8] is 0.309 (inactive); in [9] it was 0.961. The figures for the composite z-score in test [4] and in test [10] were 0.625 (inactive) and 0.0583, respectively.

Turning to `O=C(CS)NCCCCCCNC(=O)[C@H]1C[C@H]2C(=O)NCC(=O)N2[C@H]1c1cccc(OCCO)c1`, the z-score is -0.39 in test [1]; -0.462 (inactive) in test [2]; -0.0674 (inactive) in test [3]; 0.339 (inactive) in test [5]; 0.0796 (inactive) in test [6]; 0.469 (inactive) in test [7]. In addition, the results for the z-score in test [8] and in test [9] were -0.814 (inactive) and -0.348, respectively. The composite z-score in [4] was -0.59 (inactive); in [10] it was 0.0269.

On to `O=C1C2C=CC(C(O)C3CC=CCC3)N(Nc3ccc([N+](=O)[O-])cc3)C2C(=O)N1c1ccccc1` (stereo not given), for which the z-score in test [1] was -0.681; in [2] it was -0.541 (inactive); in test [3], -0.428 (inactive); in test [5] it was 1.29 (inactive); in test [6], -0.0935 (inactive); in test [7], -0.544 (inactive). Also, the z-score is -0.861 (inactive) in test [8] and -0.617 in test [9]. Further, the results for the composite z-score in test [4] and in [10] were 0.354 (inactive) and 0.26, respectively.

On to `CCCCCN1CC=CC23O[C@@H]4/C=C\CCCOC(=O)C4[C@H]2C(=O)N(CCO)[C@@H]3C1=O` (stereo not given in full), for which the z-score is -0.192 in test [1]; -1.2 (inactive) in [2]; 1.22 (inactive) in test [3]; 0.938 (inactive) in test [5]; -0.843 (inactive) in test [6]; 0.859 (inactive) in test [7]. The values for the z-score in test [8] and in test [9] were 0.188 (inactive) and 0.936, respectively. Moreover, the composite z-score is -0.195 (inactive) in test [4] and -0.0918 in test [10].

As for `O=C1NC(=O)C2C1C=CC(C(O)C1CCCCC1)N2Nc1ccccn1` (stereo not given), the z-score in [1] is -0.864; in test [2], 0.876 (inactive); in test [3] it was -1.27 (inactive); in test [5], 2.68 (inactive); in test [6], 0.209 (inactive); in [7], -1.02 (inactive). Moreover, the z-score was -0.286 (inactive) in [8] and -1.33 in [9]. The results for the composite z-score in test [4] and in test [10] were 0.583 (inactive) and -0.0663, respectively.

Take `COC(=O)[C@]1(Cc2ccccc2CN=[N+]=[N-])N=C(c2ccc(OCCCO)cc2)O[C@@H]1c1ccccc1N=[N+]=[N-]`: the z-score in test [1] was -2; in test [2], 1.09 (inactive); in test [3], -4.02 (inactive); in test [5], 1.06 (inactive); in test [6] it was 1.77 (inactive); in [7], 1.74 (inactive). Besides, the z-score in [8] is 0.918 (inactive); in test [9], -6.89. Besides, the composite z-score in test [4] is -0.123 (inactive); in [10] it was -0.188.

With `CC(C)(C)OC(=O)CC[C@@]1(C(=O)N2CCOCC2)N=C(c2ccc(OCCCO)cc2)O[C@@H]1c1ccccc1CN=[N+]=[N-]`, the z-score is -0.538 in test [1]; -0.295 (inactive) in test [2]; -0.383 (inactive) in test [3]; 0.342 (inactive) in [5]; -0.423 (inactive) in test [6]; -0.294 (inactive) in test [7]. The values for the z-score in test [8] and in [9] were -0.0909 (inactive) and -0.365, respectively. For the same compound, the composite z-score is -0.405 (inactive) in [4] and 0.0345 in test [10].

Take `O=C1O[C@@H](c2ccccc2)[C@@H](c2ccccc2)N2[C@@H](c3ccc(OCCO)cc3)[C@]3(C(=O)Nc4ccc(C#CC5=CCCCC5)cc43)[C@@H](C(=O)Nc3nc4ccccc4s3)[C@H]12`: the z-score in test [1] is -0.533; in test [2] it was 1.46 (inactive); in test [3], -1.21 (inactive); in test [5] it was 3.52 (inactive); in test [6] it was 2.53 (inactive); in [7], -0.304 (inactive). The z-score in [8] is 0.141 (inactive); in test [9], -1. The composite z-score in test [4] is -4.05 (inactive); in [10], -0.339.

In the case of `C[C@]1(C(=O)NC2CC2)c2ccccc2C(=O)N(Cc2cc(F)cc(C(F)(F)F)c2)[C@H]1c1ccc(CO)cc1`, the z-score in [1] was 1.53; in test [2], 0.411 (inactive); in [3] it was 0.872 (inactive); in [5], -0.646 (inactive); in test [6] it was 1.34 (inactive); in test [7] it was 0.425 (inactive). The z-score is 0.401 (inactive) in test [8] and 1.04 in test [9]. Moreover, the results for the composite z-score in test [4] and in test [10] were 0.712 (inactive) and 0.195, respectively.

For the compound `COc1ccc(CCNC(=O)[C@@H]2c3ccccc3C(=O)N(Cc3cc(F)cc(C(F)(F)F)c3)[C@H]2c2ccc(CO)cc2)cc1`, the z-score was -0.162 in test [1]; -0.314 (inactive) in [2]; 0.821 (inactive) in test [3]; -0.121 (inactive) in [5]; -0.209 (inactive) in test [6]; 0.746 (inactive) in test [7]. Besides, the z-score in test [8] was 0.387 (inactive); in test [9] it was 1.16. Moreover, the composite z-score in test [4] is -0.179 (inactive); in test [10], -0.0835.

As for `Cc1ccc(N2C(=O)c3ccccc3[C@@H](C(=O)NCCN3CCOCC3)[C@@H]2c2ccc(CO)cc2)nc1`, the z-score in [1] was 0.925; in test [2], 0.473 (inactive); in [3], 0.544 (inactive); in [5], -0.618 (inactive); in test [6], 0.537 (inactive); in test [7] it was 0.193 (inactive). Also, the z-score in test [8] was 0.663 (inactive); in test [9] it was 0.547. Moreover, the composite z-score was 0.434 (inactive) in test [4] and 0.0095 in test [10].
